Measured values: the supplement of paper PMC11732987, “Enantioselective OTUD7B fragment discovery through chemoproteomics screening and high-throughput optimisation” (Communications Chemistry, 2025)

Assays:
Test in all cases: log2 ratio of Biotin-Ahx-Ub-VS probe labelling (fragment/DMSO); higher = less target engagement (more negative = stronger competition), active = hit call of the paper (q ≤ 0.05, log2 ratio ≤ -1)
Conditions in all cases: compound concentration: 200 uM; treatment time: 3 h
[1] = biological target: T1, USP19 (UniProt O94966)
T1 sequence (whole entry): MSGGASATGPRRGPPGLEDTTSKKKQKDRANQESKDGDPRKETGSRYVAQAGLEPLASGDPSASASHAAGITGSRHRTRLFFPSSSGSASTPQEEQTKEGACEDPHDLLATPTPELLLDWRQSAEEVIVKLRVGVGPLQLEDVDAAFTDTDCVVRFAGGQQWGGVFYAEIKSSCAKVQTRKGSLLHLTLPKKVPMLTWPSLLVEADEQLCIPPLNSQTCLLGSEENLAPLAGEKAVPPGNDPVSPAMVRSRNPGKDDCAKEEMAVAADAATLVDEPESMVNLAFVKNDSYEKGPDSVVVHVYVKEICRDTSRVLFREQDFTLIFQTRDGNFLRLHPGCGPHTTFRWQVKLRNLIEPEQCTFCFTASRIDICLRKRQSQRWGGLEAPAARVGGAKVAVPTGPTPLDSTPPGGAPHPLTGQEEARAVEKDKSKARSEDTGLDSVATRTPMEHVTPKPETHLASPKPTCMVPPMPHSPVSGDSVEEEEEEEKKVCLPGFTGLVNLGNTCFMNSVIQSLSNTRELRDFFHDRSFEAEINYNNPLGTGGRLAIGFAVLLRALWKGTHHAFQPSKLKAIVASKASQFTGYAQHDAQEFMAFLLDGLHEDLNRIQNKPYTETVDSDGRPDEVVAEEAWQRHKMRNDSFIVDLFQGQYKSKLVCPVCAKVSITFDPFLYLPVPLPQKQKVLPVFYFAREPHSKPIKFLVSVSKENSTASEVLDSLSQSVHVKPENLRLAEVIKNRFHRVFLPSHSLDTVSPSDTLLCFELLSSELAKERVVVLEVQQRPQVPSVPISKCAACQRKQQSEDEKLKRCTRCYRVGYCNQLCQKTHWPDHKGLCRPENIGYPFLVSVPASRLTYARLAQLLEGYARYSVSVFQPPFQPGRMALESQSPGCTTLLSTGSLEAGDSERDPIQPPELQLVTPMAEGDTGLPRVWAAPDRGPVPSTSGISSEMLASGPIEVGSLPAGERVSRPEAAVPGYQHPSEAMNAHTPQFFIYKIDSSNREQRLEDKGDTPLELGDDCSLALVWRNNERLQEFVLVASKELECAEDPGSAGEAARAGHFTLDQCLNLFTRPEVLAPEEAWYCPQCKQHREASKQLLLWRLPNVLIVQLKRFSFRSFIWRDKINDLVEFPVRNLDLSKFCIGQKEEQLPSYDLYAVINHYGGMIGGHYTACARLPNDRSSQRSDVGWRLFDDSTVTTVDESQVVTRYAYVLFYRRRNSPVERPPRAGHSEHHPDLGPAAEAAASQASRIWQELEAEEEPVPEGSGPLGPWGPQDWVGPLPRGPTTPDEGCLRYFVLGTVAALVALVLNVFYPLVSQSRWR
In short: (§1)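 HEK293T lysate (495 µg per sample, in Tris/CHAPS/IGEPAL buffer with protease inhibitors) was treated in triplicate with fragment at 200 µM or with DMSO for 3 h. It was then treated with Biotin-Ahx-Ub-VS (0.5 µM final) for 1 h. Labelled DUBs were NeutrAvidin-enriched, digested with LysC and trypsin, and run by diaPASEF LC-MS/MS. Spectronaut label-free quantities were global-median-normalised. Values are average log2 ratios fragment/DMSO by unpaired t-test, using proteins with ≥2 unique peptides.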

[2] = biological target: T2, USP22 (UniProt Q9UPT9)
T2 sequence (whole entry): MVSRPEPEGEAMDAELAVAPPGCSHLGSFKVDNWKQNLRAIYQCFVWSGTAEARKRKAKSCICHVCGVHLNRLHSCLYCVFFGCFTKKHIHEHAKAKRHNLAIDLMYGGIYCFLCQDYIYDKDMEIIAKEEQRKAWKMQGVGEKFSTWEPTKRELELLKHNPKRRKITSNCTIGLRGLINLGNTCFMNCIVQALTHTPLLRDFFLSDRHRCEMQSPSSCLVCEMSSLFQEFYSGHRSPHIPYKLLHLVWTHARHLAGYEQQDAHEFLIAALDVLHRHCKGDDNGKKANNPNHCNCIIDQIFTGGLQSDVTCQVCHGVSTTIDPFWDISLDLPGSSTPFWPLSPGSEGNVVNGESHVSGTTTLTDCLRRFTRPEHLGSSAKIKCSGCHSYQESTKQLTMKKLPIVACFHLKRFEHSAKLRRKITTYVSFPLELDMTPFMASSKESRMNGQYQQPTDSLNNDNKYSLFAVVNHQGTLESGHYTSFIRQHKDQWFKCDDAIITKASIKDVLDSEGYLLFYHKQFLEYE
In short: as §1

[3] = biological target: USP24 (UniProt Q9UPU5)
In short: as §1

[4] = biological target: T3, USP25 (UniProt Q9UHP3)
T3 sequence (whole entry): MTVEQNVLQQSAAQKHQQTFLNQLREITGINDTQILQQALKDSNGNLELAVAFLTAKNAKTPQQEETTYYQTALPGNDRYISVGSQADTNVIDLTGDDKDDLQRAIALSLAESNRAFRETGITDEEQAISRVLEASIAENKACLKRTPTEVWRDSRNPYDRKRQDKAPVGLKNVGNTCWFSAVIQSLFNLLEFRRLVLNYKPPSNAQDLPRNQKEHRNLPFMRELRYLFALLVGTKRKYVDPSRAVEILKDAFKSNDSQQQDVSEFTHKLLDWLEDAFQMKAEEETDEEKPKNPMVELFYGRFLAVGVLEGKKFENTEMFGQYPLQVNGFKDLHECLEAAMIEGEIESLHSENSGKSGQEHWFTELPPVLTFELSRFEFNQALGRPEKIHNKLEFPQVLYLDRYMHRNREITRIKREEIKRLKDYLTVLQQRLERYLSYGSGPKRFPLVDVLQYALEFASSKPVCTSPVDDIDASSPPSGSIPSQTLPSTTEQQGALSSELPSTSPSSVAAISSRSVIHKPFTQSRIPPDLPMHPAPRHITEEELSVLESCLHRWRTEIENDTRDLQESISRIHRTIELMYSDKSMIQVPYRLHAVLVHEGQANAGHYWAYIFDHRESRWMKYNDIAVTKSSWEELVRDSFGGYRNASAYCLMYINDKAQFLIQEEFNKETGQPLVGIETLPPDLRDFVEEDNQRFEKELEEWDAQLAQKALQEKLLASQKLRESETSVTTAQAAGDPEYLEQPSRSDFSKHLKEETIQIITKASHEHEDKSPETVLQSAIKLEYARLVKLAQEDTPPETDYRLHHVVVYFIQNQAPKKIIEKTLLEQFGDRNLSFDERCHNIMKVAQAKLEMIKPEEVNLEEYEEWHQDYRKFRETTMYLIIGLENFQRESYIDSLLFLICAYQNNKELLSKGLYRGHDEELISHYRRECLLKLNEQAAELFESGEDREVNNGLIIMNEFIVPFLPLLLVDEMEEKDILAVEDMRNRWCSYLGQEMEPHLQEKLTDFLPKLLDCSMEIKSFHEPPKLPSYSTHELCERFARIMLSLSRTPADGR
In short: as §1

[5] = biological target: T4, USP28 (UniProt Q96RU2)
T4 sequence (whole entry): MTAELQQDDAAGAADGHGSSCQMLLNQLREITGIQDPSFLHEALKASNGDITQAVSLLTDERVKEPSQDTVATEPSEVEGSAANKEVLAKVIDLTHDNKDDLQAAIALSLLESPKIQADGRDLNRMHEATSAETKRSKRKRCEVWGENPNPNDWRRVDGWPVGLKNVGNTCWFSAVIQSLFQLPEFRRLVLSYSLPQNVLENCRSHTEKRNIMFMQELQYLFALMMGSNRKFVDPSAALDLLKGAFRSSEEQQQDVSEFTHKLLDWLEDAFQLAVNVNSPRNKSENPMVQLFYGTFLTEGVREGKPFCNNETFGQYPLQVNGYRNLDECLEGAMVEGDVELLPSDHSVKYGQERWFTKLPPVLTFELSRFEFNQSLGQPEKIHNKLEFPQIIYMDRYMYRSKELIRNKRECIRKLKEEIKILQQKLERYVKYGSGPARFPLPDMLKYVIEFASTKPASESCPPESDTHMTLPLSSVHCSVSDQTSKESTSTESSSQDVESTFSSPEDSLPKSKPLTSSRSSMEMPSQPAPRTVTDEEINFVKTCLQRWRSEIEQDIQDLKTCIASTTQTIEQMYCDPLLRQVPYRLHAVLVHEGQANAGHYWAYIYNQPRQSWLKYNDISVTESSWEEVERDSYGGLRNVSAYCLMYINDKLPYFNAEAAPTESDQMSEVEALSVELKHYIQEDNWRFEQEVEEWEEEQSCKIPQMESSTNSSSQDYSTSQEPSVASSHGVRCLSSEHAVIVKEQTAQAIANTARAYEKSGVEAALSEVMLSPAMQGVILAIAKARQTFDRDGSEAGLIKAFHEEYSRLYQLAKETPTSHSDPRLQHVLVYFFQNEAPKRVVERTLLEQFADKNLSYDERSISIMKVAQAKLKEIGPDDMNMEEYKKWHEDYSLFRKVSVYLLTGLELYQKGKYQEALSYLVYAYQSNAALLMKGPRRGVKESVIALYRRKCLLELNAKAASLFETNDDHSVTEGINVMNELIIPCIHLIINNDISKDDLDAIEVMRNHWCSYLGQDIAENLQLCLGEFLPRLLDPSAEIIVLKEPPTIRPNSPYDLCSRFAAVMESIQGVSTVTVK
In short: as §1

Measured: log2 ratio of Biotin-Ahx-Ub-VS probe labelling

Sequence of USP24 (Q9UPU5 whole entry): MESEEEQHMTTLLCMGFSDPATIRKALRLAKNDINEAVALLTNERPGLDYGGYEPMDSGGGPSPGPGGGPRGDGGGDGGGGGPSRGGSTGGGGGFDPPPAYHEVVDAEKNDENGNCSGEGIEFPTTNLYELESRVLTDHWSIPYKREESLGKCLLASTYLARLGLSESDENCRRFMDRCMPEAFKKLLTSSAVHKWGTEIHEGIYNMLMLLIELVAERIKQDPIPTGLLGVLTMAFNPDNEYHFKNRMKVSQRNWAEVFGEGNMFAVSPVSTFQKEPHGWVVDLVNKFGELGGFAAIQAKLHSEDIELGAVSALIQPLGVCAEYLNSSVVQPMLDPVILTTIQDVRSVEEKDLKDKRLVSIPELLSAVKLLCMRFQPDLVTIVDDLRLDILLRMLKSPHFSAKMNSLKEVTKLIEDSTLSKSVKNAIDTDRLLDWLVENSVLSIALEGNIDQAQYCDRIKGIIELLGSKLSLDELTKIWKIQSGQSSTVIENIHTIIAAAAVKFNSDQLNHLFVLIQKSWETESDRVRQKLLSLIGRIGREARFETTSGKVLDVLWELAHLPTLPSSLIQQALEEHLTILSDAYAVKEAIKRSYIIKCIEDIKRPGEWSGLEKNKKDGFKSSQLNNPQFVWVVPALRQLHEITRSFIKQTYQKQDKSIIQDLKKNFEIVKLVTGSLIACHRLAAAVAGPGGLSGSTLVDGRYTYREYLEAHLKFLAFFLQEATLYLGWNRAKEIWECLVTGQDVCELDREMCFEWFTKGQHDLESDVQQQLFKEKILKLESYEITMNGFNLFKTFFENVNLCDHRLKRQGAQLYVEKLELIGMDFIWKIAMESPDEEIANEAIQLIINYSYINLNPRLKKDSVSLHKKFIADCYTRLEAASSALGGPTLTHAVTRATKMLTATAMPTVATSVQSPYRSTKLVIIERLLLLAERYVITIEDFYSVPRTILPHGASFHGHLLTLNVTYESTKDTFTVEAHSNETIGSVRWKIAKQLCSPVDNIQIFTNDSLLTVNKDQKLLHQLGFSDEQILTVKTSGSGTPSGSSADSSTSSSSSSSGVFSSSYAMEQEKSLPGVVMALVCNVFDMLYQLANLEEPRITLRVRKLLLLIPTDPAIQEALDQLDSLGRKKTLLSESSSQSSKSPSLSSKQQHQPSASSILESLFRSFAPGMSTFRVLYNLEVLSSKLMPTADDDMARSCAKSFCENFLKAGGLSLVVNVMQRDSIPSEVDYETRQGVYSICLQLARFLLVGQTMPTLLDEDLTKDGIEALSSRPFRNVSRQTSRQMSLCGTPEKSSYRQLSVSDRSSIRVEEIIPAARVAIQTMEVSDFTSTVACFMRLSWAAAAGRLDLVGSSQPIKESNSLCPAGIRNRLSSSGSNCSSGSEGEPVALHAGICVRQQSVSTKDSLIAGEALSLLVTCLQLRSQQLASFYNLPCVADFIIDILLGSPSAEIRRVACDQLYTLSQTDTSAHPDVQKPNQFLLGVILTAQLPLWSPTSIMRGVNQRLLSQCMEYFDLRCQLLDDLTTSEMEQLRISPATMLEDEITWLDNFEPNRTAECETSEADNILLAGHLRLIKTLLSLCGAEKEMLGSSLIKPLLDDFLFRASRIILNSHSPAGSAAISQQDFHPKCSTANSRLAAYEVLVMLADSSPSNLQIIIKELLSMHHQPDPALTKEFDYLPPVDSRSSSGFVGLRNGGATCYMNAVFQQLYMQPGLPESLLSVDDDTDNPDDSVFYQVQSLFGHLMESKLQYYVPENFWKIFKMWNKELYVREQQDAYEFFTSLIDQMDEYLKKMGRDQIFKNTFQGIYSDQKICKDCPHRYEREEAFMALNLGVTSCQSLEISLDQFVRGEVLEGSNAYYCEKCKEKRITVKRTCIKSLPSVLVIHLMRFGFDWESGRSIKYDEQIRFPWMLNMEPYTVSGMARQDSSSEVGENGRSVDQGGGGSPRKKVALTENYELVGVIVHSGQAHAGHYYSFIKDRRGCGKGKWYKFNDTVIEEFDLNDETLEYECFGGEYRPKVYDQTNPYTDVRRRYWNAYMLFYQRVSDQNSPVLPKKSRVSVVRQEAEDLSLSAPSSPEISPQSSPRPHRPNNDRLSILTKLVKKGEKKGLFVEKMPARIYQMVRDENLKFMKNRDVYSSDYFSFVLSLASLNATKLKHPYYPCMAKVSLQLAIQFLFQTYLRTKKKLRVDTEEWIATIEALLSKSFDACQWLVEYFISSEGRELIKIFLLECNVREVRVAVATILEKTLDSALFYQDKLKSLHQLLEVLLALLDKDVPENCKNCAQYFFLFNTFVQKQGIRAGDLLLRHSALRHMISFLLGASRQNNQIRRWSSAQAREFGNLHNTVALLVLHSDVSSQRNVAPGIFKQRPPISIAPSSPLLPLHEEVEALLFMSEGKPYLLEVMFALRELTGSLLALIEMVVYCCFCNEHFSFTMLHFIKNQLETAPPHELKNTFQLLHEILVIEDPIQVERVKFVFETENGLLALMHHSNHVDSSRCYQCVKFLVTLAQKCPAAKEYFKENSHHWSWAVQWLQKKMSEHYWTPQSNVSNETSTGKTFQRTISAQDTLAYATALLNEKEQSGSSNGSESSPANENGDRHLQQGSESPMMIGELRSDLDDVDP

Cc1ccc2nnc(CNC(=O)CCl)n2c1
inactive: [1] -0.0329 | [2] -0.259 | [3] 0.0887 | [4] 0.182 | [5] -0.241
